Bioassay records as filed in PubChem.
Only some compounds are listed: those with a hit (about 11% of all), similar ones and a draw of the others.
hNpr1 antagonist: blocks ANP-stimulated signaling of human Npr1 receptor. P16066. HEK293 hNpr1 GloSensor cGMP, ANP-stimulated luminescence. Potency, µM (top dose mostly 46.3 µM), inactives show at the top dose activity change, negative = inhibition, most hits filed as inhibitors. 1.6% of 76,000 active; calls by dose curve; also: % is scaled to controls: 0 for no effect and ±100 for the full control effect; nearly all actives have a fitted effect of over 60% in size
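HEK293 cells stably expressing human Npr1 and cGMP GloSensor pGS-40F, loaded 2 h with 2% GloSensor reagent, given compound 30 min at room temperature. Luminescence read before and 20 min after 0.1 nM hNppA.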
NIH3T3 tox: NIH 3T3 cell cytotoxicity; NIH 3T3 viability, CellTiter-Glo ATP luminescence, 48-72 h; Potency, µM (highest dose often 96.7 µM), inactives show at the highest dose activity change, negative = cytotoxicity, most hits filed as inhibitors; 4.3% of 94,000 active; also: % is scaled to controls: 0 for no effect and ±100 for the full control effect; nearly all actives have a fitted effect of over 55% in size
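Cytotoxicity was measured by CellTiter-Glo ATP luminescence after 48 or 72 h compound exposure at 37 °C. Mouse NIH 3T3 fibroblasts were seeded at 400 cells/well and dosed by 23 nL pin transfer.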
HEK293 tox: HEK 293 cell cytotoxicity. HEK 293 viability, ATP luminescence (CellTiter-Glo), 48-72 h. Potency, µM (titrated, usually from 115 µM), inactives show at the highest dose activity change, negative = cytotoxicity, hits mostly inhibitors. 6.6% of 94,000 active; also: % is scaled to controls: 0 for no effect and ±100 for the full control effect; nearly all actives have a fitted effect of over 60% in size
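ATP-coupled CellTiter-Glo luminescence served as viability read-out, recorded 10 min after reagent addition at room temperature. HEK 293 cells, 250 cells/well, had been incubated with pintool-transferred compound for 48 or 72 hr at 37 degree Celsius.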
Luciferase inh: inhibitors of firefly (Photinus pyralis) luciferase; purified P. pyralis luciferase, luminescence, biochemical; Potency, µM (top dose mostly 115 µM), actives largely listed as inhibitors; 2.5% of 76,000 active; AID 1347043; also: % is scaled to controls: 0 for no effect and ±100 for the full control effect; nearly all actives have a fitted effect of over 65% in size
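Luminescence read by CCD imager after adding enzyme (10nM final) to wells holding compound, titrated in qHTS. Substrates 10uM each D-luciferin and ATP; buffer 50mM Tris acetate pH 7.5, 10mM Mg acetate, Tween-20, BSA.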
NPR1 antag cnf: hNpr1 antagonism, confirmation assay; Potency, µM (series often up to 57.6 µM), for the others: top-dose activity change, negative = inhibition, usual class: inhibitors; 76% of 1,400 active; shares compounds with hNpr1 antagonist; HEK293 hNpr1 cGMP GloSensor luminescence, ANP-stimulated; AID 1347044; calls by dose curve; also: nearly all actives have a fitted effect of over 70% in size
Npr2 selectivity: hNpr2 antagonism, selectivity versus Npr1; shares compounds with hNpr1 antagonist; HEK293 hNpr2 GloSensor cGMP luminescence, CNP-stimulated; Potency, µM (highest dose often 57.6 µM), for the others: at the highest dose activity change, negative = inhibition, most hits filed as inhibitors; 67% of 1,400 active; AID 1347046; calls by dose curve; also: nearly all actives have a fitted effect of over 70% in size
FLuc inh counter: inhibits firefly luciferase, false Npr1 antagonist flag; Potency, µM (highest dose often 57.6 µM), for the others: top-dose activity change, negative = inhibition, actives largely listed as inhibitors; purified FLuc enzyme, luminescence, Km substrate; shares compounds with hNpr1 antagonist; AID 1347047; 0.7% of 1,400 active; also: 0% is about no effect
GloSensor ctrl: control cell line activity, Npr1 antagonist counter-screen | HEK293 GloSensor cGMP, SNP-stimulated, luminescence | shares compounds with hNpr1 antagonist | Potency, µM (highest dose often 57.6 µM), inactives show at the top dose activity change, negative = inhibition, hits mostly inhibitors | 69% of 1,400 active | AID 1347051; calls by dose curve; also: % is scaled to controls: 0 for no effect and ±100 for the full control effect; nearly all actives have a fitted effect of over 70% in size
* = called active by the depositor; i = inactive; ? = inconclusive; · = not tested or not shown; [ ] = dose if it differs, or a comment. Unless noted, calls follow the shape of the dose curve; as a rule, active = well fitted curve in the direction sought with a large enough effect; inconclusive = small, poorly fitted or top-dose-only effect, or another doubt; inactive = no such curve, though single readings can be large; an effect the other way counts as inactive or inconclusive. Potency is read from the fitted curve at half-maximal effect.

SMILES	hNpr1 antagonist	NIH3T3 tox	HEK293 tox	Luciferase inh	NPR1 antag cnf	Npr2 selectivity	FLuc inh counter	GloSensor ctrl
COC1CCN(C(=O)C(C)(C)Oc2nn(CCOc3ccccc3)c3ccccc23)CC1	?	?	89µM*	i	?	25µM*	-4%[86.2 µM]	-1%[86.2 µM]
Cc1cc(C)c(CNC(=O)c2nc(-c3cccc(O)c3)cc3c2ccn3C(C)C)c(=O)[nH]1	-15%[70.6 µM]	?	?	i	·	·	·	·
Cc1nn(C)c(C)c1CCC(=O)N1CCC(Cc2noc(-c3ccc(F)cc3)n2)C1 (centres undefined)	16µM*	?	?	i	27µM*	?	2%	34µM*
O=C(NCCCN1CCCC1)c1ccc(-c2ccc(N3CCCCC3)nc2)cc1	0%	?	?	?	·	·	·	·
Cc1noc2c(-c3cn[nH]c3)cc(-c3cccc(C(F)(F)F)c3)nc12	?	25µM*	35µM*	i	?	-29%[86.2 µM]	-8%[86.2 µM]	-16%[86.2 µM]
CCCNc1ccc2nnc(CC)n2n1	3%	-17%	-1%	i	·	·	·	·
Cc1nsc(NC(=O)NC23CC4CC(C2)CC(C(C)C)(C4)C3)n1	13µM*	?	32µM*	i	31µM*	27µM*	-6%	?
CCc1nc2c(c(-c3ccc(O)cc3)n1)CN(C(=O)c1ccccc1)CC2	·	-21%	3%	·	·	·	·	·
COc1ccccc1OCCNC(=O)C1CCc2ncc(-c3ccc(F)cc3)n2C1 (centres undefined)	?	-22%	?	i	19µM*	19µM*	0%	-16%
O=C(CC(c1cccc([N+](=O)[O-])c1)c1cn(Cc2ccc(F)cc2)c2ccccc12)N1CCCC1 (centres undefined)	-16%	?	?	i	·	·	·	·
C(=C\c1ccccc1)/CN1CCN(Cc2nc(COc3ccccc3)no2)CC1	-25%	?	?	i	?	-22%	2%	?
COc1ccc2nc([C@H]3CCN(Cc4ccccc4F)C3)[nH]c2c1	-3%[70.6 µM]	?	?	i	·	·	·	·
CC(C)NC(=O)NC1CCCN(Cc2ccc(-c3cncnc3)cc2)C1 (centres undefined)	·	-16%[138 µM]	-14%[172 µM]	·	·	·	·	·
COc1cc(C(=O)N2CCC(Cc3nc(-c4ccc(F)cc4)no3)CC2)cc(OC)c1OC	13µM*	?	?	i	14µM*	19µM*	-1%	15µM*
CN1CCCC1CCNc1nccc(-c2cnn(-c3ccccc3F)c2)n1 (centres undefined)	-1%	?	?	i	·	·	·	·
COCCN(C)Cc1nc(Cc2ccccc2Cl)no1	3%	2%	i	i	·	·	·	·
COc1ccc(C(=O)Nc2ccc(-c3noc([C@@H]4CCCN4Cc4ccc(C(F)(F)F)cc4)n3)cn2)cc1	11µM*	?	?	i	11µM*	14µM*	-6%	9.7µM*
Cc1cccc(N2Cc3c(NC4CCCC4)ncnc3N(C)CC2=O)c1	·	?	-19%	·	·	·	·	·
O=C(c1ccc(Cl)nc1)N1CCCC(C(=O)N2CCC(c3nc4ccncc4[nH]3)C2)C1 (centres undefined)	·	-24%	-3%	·	·	·	·	·
CNC(=O)C1CCCN1Cc1ccc(-c2cncnc2)cc1 (centres undefined)	·	-9%[138 µM]	-13%[172 µM]	·	·	·	·	·
COc1ccc(-c2noc(CC3CCN(C(=O)C4(c5ccc(OC)cc5)CC4)CC3)n2)cc1	1.4µM*	?	?	i	2.7µM*	3.4µM*	4%	3.1µM*
COc1ccc(S(=O)(=O)NC[C@H]2Cn3c(-c4ccc(Cl)cc4)cnc3CO2)cc1	?	79µM*	89µM*	i	?	?	-20%[86.2 µM]	-16%[86.2 µM]
Cc1ccc(N2CCN(c3ncncc3-c3nc(-c4ccccc4)no3)CC2)cc1	-18%	1%	-16%	i	·	·	·	·
COc1ccc(CC(=O)N2CCC(Cc3nc(-c4ccc(F)cc4)no3)CC2)cc1OC	7.1µM*	?	?	i	3.1µM*	9.7µM*	1%	6.1µM*
Cc1cc(C(=O)NC(C)c2cnc(N3CCCCCCC3)nc2C)n[nH]1 (centres undefined)	10µM*	?	?	i	22µM*	24µM*	0%	22µM*
SMILES	hNpr1 antagonist	NIH3T3 tox	HEK293 tox	Luciferase inh	NPR1 antag cnf	Npr2 selectivity	FLuc inh counter	GloSensor ctrl
COc1cccc(-c2noc(CC3CCN(C(=O)c4cc(Cl)ccc4F)CC3)n2)c1	8.9µM*	?	?	i	12µM*	19µM*	0%	14µM*
O=C(c1cc(F)ccc1F)N1CCCC(n2cc(-c3nc(-c4ccccc4)no3)nn2)C1 (centres undefined)	11µM*	?	40µM*	?	19µM*	19µM*	?	17µM*
COc1ccc(C2Cn3nnc(C(=O)N4CCN(C(=O)c5cc(F)ccc5F)CC4)c3CO2)cc1 (centres undefined)	?	-27%	?	i	19µM*	19µM*	4%	19µM*
COc1ccc(C(=O)N2CCC(Oc3ncccc3C(=O)N3CCCCC3)C2)c(C)c1 (centres undefined)	-14%	i	-12%	i	·	·	·	·
Cc1ccc([S+](=O)([O-])N2CCCC(C(=O)N3CCC(c4ccccc4)CC3)C2)cc1 (centres undefined)	·	-25%	-23%	·	·	·	·	·
O=C(c1ccc2c(c1)OCO2)N1CCC2(CC1)N(Cc1ccccc1)C(=O)CS2(=O)=O	·	-21%	1%	·	·	·	·	·
O=C(Cc1ccc(F)cc1)N1CCN(C(=O)c2nnn3c2COC(c2ccc(F)cc2)C3)CC1 (centres undefined)	?	-14%	?	i	·	·	·	·
O=C(CCC1CCCC1)NCCc1noc(-c2ccccc2)n1	?	?	79µM*	i	?	-25%	1%	-10%
COCc1cc(N2CCc3onc(-c4cccc5ccccc45)c3C2)ncn1	13µM*	?	35µM*	i	22µM*	?	0%	24µM*
O=C(c1ccc(Cl)nc1)N1CCCN(c2ccc3nnc(C4CC4)n3n2)CC1	·	0%	4%	·	·	·	·	·
O=C(Nc1ccc(Oc2ccccc2)cc1)O[C@@H]1CO[C@H]2[C@@H]1OC[C@@H]2NS(=O)(=O)c1ccc(Cl)cc1	?	32µM*	35µM*	i	11µM*	12µM*	-13%	9.7µM*
